Only a selection was taken, and hits are over-represented in it overall.
Cycloheximide cs: counter-screen hit for Shiga toxin inhibitors, cycloheximide | max response, % | cell reporter, cycloheximide protein synthesis inhibition counterscreen | 300,000 tested, 12% active; in the data active = max response mostly above about 13%, no sharp cut-off; inactive = mostly below about 14%; note: read at 38.3 µM for the half of the compounds with a filed dose
SARS PLP yeast: blocks SARS-CoV papain-like protease in a yeast assay; AID 485353; 330,000 tested, 0.19% active; Potency, µM (titrated, usually from 32.9 µM), actives largely listed as activators; S. cerevisiae expressing SARS-CoV PLpro, growth rescue; calls by dose curve; note: nearly all actives have a fitted effect of over 55% in size
Shiga inhibitor: Shiga toxin inhibition | 290,000 tested, 9.2% active | Vero cells, Shiga toxin protein synthesis inhibition reporter | inhibition, % at 38.7 µM; in the data active = inhibition mostly above about 28%, no sharp cut-off; inactive = mostly below about 43%
AmpC inh detg: AmpC beta-lactamase inhibition with detergent present; P00811; AmpC hydrolysis of nitrocefin, absorbance 480 nm, 0.01% Triton; Potency, µM (titrated, usually from 114 µM), usual class: inhibitors; 370,000 tested, 0.041% active; note: nearly all actives have a fitted effect of over 25% in size
Target sequence (P00811 whole entry, looked up): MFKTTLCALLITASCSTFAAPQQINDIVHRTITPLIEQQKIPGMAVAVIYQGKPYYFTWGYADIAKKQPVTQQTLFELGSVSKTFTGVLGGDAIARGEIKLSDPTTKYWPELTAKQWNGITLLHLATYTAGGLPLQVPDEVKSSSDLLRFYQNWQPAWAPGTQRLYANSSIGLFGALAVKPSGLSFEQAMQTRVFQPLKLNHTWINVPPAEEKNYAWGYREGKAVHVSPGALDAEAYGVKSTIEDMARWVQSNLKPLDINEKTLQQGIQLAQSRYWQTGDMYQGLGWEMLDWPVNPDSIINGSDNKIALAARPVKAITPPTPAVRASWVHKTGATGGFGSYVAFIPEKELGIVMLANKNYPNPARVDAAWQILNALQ
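AmpC (5.3 nM in the dispensed reagent) in 20 mM phosphate pH 7.0 with 0.01% (detergent screen) or 0.0001% Triton X-100 was preincubated with compounds for 15 min at room temperature. Nitrocefin was then added from an 800 uM solution, and hydrolysis was followed at 480 nm.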
AMA1 RON2 block: AMA1-RON2 (P. falciparum) interaction inhibition; Potency, µM (highest dose often 58.2 µM), usual class: inhibitors; AlphaScreen AMA1-biotinylated RON2 peptide binding; 360,000 tested, 0.2% active; note: nearly all actives have a fitted effect of over 45% in size
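AMA1 (3D7) with his tag at 25 nM final met compounds first, then biotinylated RON2 peptide at 25 nM; detection used donor plus acceptor beads, 10 µg/mL apiece, read by AlphaScreen after 30 min at room temperature.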
AmpC inh no detg: inhibitors of E. coli AmpC beta-lactamase without detergent. P00811. AmpC nitrocefin hydrolysis, absorbance 480 nm, 0.0001% Triton. Potency, µM (doses to about 57.1 µM), usual class: inhibitors. 330,000 tested, 0.52% active. AID 485341; note: nearly all actives have a fitted effect of over 20% in size
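20 mM phosphate pH 7.0 + 0.01% (detergent screen) or 0.0001% Triton X-100; 5.3 nM AmpC reagent; cpd preinc 15 min RT; nitrocefin (800 uM stock) to start; A480 q20 s × 4 min; Activity was normalised to no-enzyme and no-compound control wells.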
Large screens that a line does not name were inactive. Unless noted, calls come from the whole dose curve; as a rule, active = well fitted curve in the direction sought with a large enough effect; inconclusive = small, poorly fitted or top-dose-only effect, or another doubt; inactive = no such curve, though single readings can be large; an effect the other way counts as inactive or inconclusive.

CCOc1ccc(NC(=O)CSc2nccn2C)cc1	Cycloheximide cs 42, Shiga inhibitor 48, AmpC inh detg inconclusive
CCn1nc(C(=O)Nc2nc3ccccc3[nH]2)c2ccccc2c1=O	none
CCN(CC)c1ccc(/C=C2/C(=O)c3ccc(C(=O)O)cc3C2=O)cc1	Cycloheximide cs 77, Shiga inhibitor 68
CCOC(=O)C1CCN(C(=O)c2sc3nc(-c4ccccc4)cn3c2C)CC1	none
CC(C)C(NC(=O)c1ccc([N+](=O)[O-])cc1Cl)C(=O)N1CCCC1 (centres undefined)	none
C=CCc1ccc(OCc2ccc(C(=O)O)o2)c(OC)c1	Cycloheximide cs 56.0, Shiga inhibitor 86.8
COC(=O)/C(=C\Nc1ccc(Cl)cc1Cl)NC(=O)c1ccccc1	none (no result: SARS PLP yeast, AmpC inh no detg)
CCOc1ccc(NC(=O)CSc2nnc(N)s2)c([N+](=O)[O-])c1	none
CS(=O)(=O)N(CC(=O)Nc1ccccc1C(=O)N1CCOCC1)c1cccc(F)c1	none
O=C(CNc1ccc(Oc2ccccc2)cc1)N1CCOCC1	Cycloheximide cs 12, Shiga inhibitor 36
O=C(/C=C/NCC(=O)c1ccccc1)c1ccc(Br)cc1	Shiga inhibitor 45
CC(=C/c1ccccc1)/C=C1/SC(N2CCOCC2)=NC1=O	Cycloheximide cs 23, Shiga inhibitor 30
CCOc1ccccc1OCCCCOc1ccccc1F	none
O=c1[nH]c2cc3c(cc2cc1CN(CC1CCCO1)S(=O)(=O)c1ccc(Cl)cc1)OCCO3 (centres undefined)	Cycloheximide cs 67, Shiga inhibitor 183
O=C(Nc1nc2c(Cl)ccc(Cl)c2s1)C1CC1	none
N/C(=N\OC(=O)c1cccc(Cl)c1)c1cccnc1	Cycloheximide cs 47, Shiga inhibitor 99
Cc1ccc2c(Cl)cc(Cl)c(OCC(=O)Nc3cccc(S(=O)(=O)N(C)C)c3)c2n1	none
O=C(COc1ccc2oc(-c3ccccc3)cc(=O)c2c1)NCc1ccco1	Cycloheximide cs 25
CC1CCc2sc(C(=O)NC3CCN(Cc4ccccc4)CC3)cc2C1 (centres undefined)	none (no result: Cycloheximide cs, Shiga inhibitor)
COc1ccc(NC(=O)CS(=O)CC(=O)Nc2ccc(F)cc2F)cc1 (centres undefined)	none
FC(F)(F)c1cccc(-c2nnn3c2nc(NC2CCCCC2)c2ccccc23)c1	none (no result: Cycloheximide cs, SARS PLP yeast, Shiga inhibitor, AMA1 RON2 block, AmpC inh no detg)
Cc1ncc(CO)c(C=O)c1O	none (no result: SARS PLP yeast, AmpC inh detg, AMA1 RON2 block, AmpC inh no detg)
COc1ccc(S(=O)(=O)Nc2cccc(-c3ccc(N4CCCCCC4)nn3)c2)c(OC)c1	Cycloheximide cs 53.0, Shiga inhibitor 60.3
CC(=O)Oc1ccc(-c2nc3cc(Cl)ccc3c(=O)o2)cc1	none
Cc1nc(-c2ccc(NC(=O)c3ccccc3)cc2)cs1	none
O=C(Nc1cccc(-c2nc3ncccc3o2)c1)c1ccc2c(c1)OCO2	none (no result: Cycloheximide cs, SARS PLP yeast, Shiga inhibitor, AmpC inh detg, AmpC inh no detg)
CC1CCCN(CCOc2ccc3ccccc3c2Br)C1 (centres undefined)	Shiga inhibitor 43
O=C(O)CSCc1cn2cc(Cl)ccc2n1	none
Cn1c(=O)c(Oc2cc(Cl)cc(Cl)c2)nc2ccccc21	AmpC inh no detg 0.4µM
O=C(O)CCC(=O)Nc1ccc(N=Nc2ccccc2)cc1	none
Cc1cc(C)c2sc(NC(=O)C3=COCCO3)nc2c1	Cycloheximide cs 60, Shiga inhibitor 120
O=C1NC(=Nc2ccccc2)S/C1=C\c1cccn1-c1ccccc1	Cycloheximide cs 47, Shiga inhibitor 61
COC(=O)CN(c1nc(C)c(Br)c(OC)n1)S(=O)(=O)c1ccccc1	none
Cn1ccnc1SCC(=O)Nc1cccc(O)c1	Cycloheximide cs 20.8
CCc1cccc2c(C(=S)N3CCCC3)c[nH]c12	Cycloheximide cs 15
Cc1ccc(CC2C(=O)N(c3cc(Cl)ccn3)C(=O)C2C)cc1 (centres undefined)	Cycloheximide cs 23, Shiga inhibitor 43
O=C(CSc1ccc(-c2ccncc2)nn1)N1CCCCC1	none
Cc1ccc(CNC(=O)Nc2ccccc2)n1C	Cycloheximide cs 17
CN1CCN(c2ncnc3c2ncn3[C@H]2CN(Cc3cccs3)C[C@@H](CO)O2)CC1	none (no result: Cycloheximide cs, SARS PLP yeast, Shiga inhibitor, AmpC inh detg, AmpC inh no detg)
N#Cc1c(-c2ccccc2)ccnc1Oc1ccccc1	Cycloheximide cs 24.1, Shiga inhibitor 58.6, AmpC inh detg inconclusive
C#CCN(C[C@@H]1[C@@H](OC(=O)NC2CCCC2)[C@@H](OC(=O)NC2CCCC2)CN(C(=O)OC(C)C)N1C(=O)OC(C)C)S(=O)(=O)c1ccc(C)cc1	none (no result: Cycloheximide cs, SARS PLP yeast, Shiga inhibitor, AmpC inh detg, AmpC inh no detg)
Cn1c2ccccc2c2cc(C(=O)N3CCOCC3)sc21	Cycloheximide cs 21
CN(CCCC1CCCC1)C(=O)c1cc(COc2ccc(F)cc2F)on1	Cycloheximide cs 22, Shiga inhibitor 58
COc1ncccc1-c1nnn(-c2ccc(C)cc2)n1	Cycloheximide cs 48.5, Shiga inhibitor 131.4
COc1ccccc1Oc1ccc(N/C=C/C(=O)c2ccc(C)o2)cc1	Cycloheximide cs 24.8, Shiga inhibitor 135.5, AMA1 RON2 block inconclusive
COc1cc(COCC(O)CN2CCCCC2C)cc(OC)c1OC (centres undefined)	none
Cc1nc2cc(NC(=O)COc3ccc(C#N)cc3)ccc2n1-c1ccccc1	SARS PLP yeast inconclusive
O=C1CCCCN1CCc1c[nH]c2ccccc12	Cycloheximide cs 25, Shiga inhibitor active
COc1cccc(C(=O)NCC(c2ccc3c(c2)OCO3)N2CCN(C)CC2)c1 (centres undefined)	none (no result: Cycloheximide cs, SARS PLP yeast, Shiga inhibitor, AMA1 RON2 block, AmpC inh no detg)
COc1ccc(N2C(=O)c3ccccc3NC2c2ccc(OC)c(Cn3nnc4ccccc43)c2)cc1 (centres undefined)	Cycloheximide cs 21
O=C(Nc1ccnn1C1CCN(C(=O)CCc2ccc(F)cc2)CC1)C1CCOC1 (centres undefined)	Cycloheximide cs 20.1
N#C/C(=C\c1ccc(OCc2ccccc2)cc1)C(=O)Nc1ccc(C(=O)O)cc1	Cycloheximide cs 26, Shiga inhibitor 46, AmpC inh detg inconclusive
CCS(=O)(=O)N1Cc2ccccc2CC1C(=O)Nc1nc2ccccc2[nH]1 (centres undefined)	Cycloheximide cs 34, Shiga inhibitor 194
CCCCC(=O)Nc1ccccc1N1CCOCC1	none
Cc1ccc(C2NC(=O)c3c(sc4c3CCN(C)C4)N2)o1 (centres undefined)	none
CCOC(=O)CSc1ccc(-c2nc3ccccc3[nH]2)cn1	none
O=C1CCC(C(=O)N2CCCC2)CN1Cc1cccc(C(F)(F)F)c1 (centres undefined)	none
CN(C)C(=S)SSC(=S)N(C)C	Cycloheximide cs 23, AmpC inh detg 79µM, AmpC inh no detg inconclusive
CC(=O)c1cccc(NC(=O)c2ccc3ccccc3c2)c1	Cycloheximide cs 28, AmpC inh detg inconclusive (no result: Shiga inhibitor)
CN1CCN(C(=O)c2cccc(COc3cc(Cl)ccc3Cl)c2)CC1	Cycloheximide cs 48.0, Shiga inhibitor 102.6
Cc1ccc([N+](=O)[O-])c(OCCN2CCCCCC2)c1	AmpC inh detg inconclusive, AMA1 RON2 block inconclusive
O=c1c(/C=N/N2CCOCC2)c(O)n(-c2ccccc2)c(=S)n1-c1ccccc1	Cycloheximide cs 16.8, AmpC inh detg inconclusive
COc1cc(C)ccc1OCCOCCOc1ccccc1[N+](=O)[O-]	Cycloheximide cs 22, SARS PLP yeast inconclusive

Bioassay records from PubChem BioAssay.
